The list is not random: actives were taken first. Their share in the collection is about 1.1%.
AmpC no deterg: inhibitors of E. coli AmpC beta-lactamase without detergent; P00811; hit rate 0.52% among 330,000; AmpC nitrocefin hydrolysis, absorbance 480 nm, 0.0001% Triton; AID 485341; Potency, µM (titrated, usually from 57.1 µM), inactives show top-dose activity change, negative = inhibition, hits mostly inhibitors;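 also: plate controls were no compound for no effect and no enzyme for full effect; nearly all actives have a fitted effect of over 20% in size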
Target sequence (P00811 whole entry, looked up): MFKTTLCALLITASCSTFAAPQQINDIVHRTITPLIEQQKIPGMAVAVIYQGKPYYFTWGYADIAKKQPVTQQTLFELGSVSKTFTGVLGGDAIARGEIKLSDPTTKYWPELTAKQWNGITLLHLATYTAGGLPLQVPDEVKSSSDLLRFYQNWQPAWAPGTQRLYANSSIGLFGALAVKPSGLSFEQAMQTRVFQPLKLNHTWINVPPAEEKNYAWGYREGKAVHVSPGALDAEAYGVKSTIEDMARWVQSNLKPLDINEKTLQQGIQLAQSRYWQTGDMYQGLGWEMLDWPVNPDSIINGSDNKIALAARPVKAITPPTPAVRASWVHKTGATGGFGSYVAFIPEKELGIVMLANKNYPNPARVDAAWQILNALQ
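20 mM phosphate pH 7.0 + 0.01% (detergent screen) or 0.0001% Triton X-100; 5.3 nM AmpC reagent; cpd preinc 15 min RT; nitrocefin (800 uM stock) to start; A480 q20 s × 4 min; Activity was normalised to no-enzyme and no-compound control wells.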
AmpC inh detg: blocks E. coli AmpC beta-lactamase in detergent assay | P00811 | AmpC hydrolysis of nitrocefin, absorbance 480 nm, 0.01% Triton | Potency, µM (series often up to 114 µM), for inactives: at the highest dose activity change, negative = inhibition, hits mostly inhibitors | hit rate 0.041% among 370,000 | AID 485294;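 also: 0% = no-compound wells and -100% = no-enzyme wells; nearly all actives have a fitted effect of over 25% in size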
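20 mM phosphate pH 7.0 + 0.01% (detergent screen) or 0.0001% Triton X-100; 5.3 nM AmpC reagent; cpd preinc 15 min RT; nitrocefin (800 uM stock) to start; A480 q20 s × 4 min; Activity was normalised to no-enzyme and no-compound control wells.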
VACV mCherry inh: vaccinia inhibition (mCherry reporter) | Vaccinia virus mCherry reporter infection, fluorescence | Potency, µM (highest dose often 36.5 µM), inactives show at the highest dose activity change, negative = inhibition, hits mostly inhibitors | hit rate 0.63% among 310,000 | AID 720579; calls by dose curve; tested in A549 cells; also: nearly all actives have a fitted effect of over 35% in size
Vaccinia Venus: inhibitors of vaccinia virus (Venus reporter); Vaccinia virus Venus reporter expression, fluorescence; Potency, µM (titrated, usually from 36.5 µM), inactives show at the top dose activity change, negative = inhibition, usual class: inhibitors; hit rate 0.46% among 330,000; AID 720580; calls by dose curve; tested in A549 cells; also: nearly all actives have a fitted effect of over 30% in size
An asterisk follows results filed as active; i = inactive; ? = inconclusive; . = no result shown; [ ] = another dose, or the depositor's remark. Unless noted, calls follow the shape of the dose curve; as a rule, active = well fitted curve in the direction sought with a large enough effect; inconclusive = small, poorly fitted or top-dose-only effect, or another doubt; inactive = no such curve, though single readings can be large; an effect the other way counts as inactive or inconclusive. Unless noted, % is scaled to controls: 0 for no effect and ±100 for the full control effect; potency is read from the fitted curve at half-maximal effect.

SMILES | AmpC no deterg | AmpC inh detg | VACV mCherry inh | Vaccinia Venus
O=[N+]([O-])c1ccc(NN=Cc2ccc(O)cc2O)nc1 | . | . | 1.4µM* | ?
C[C@]12CC[C@H](O)C[C@H]1CCC1C2CC[C@]2(C)[C@@H](c3ccc(=O)oc3)C[C@H]3O[C@]132 (stereo partly drawn) | . | . | 1.3µM* | 1.1µM*
CCC1(C2CCN(Cc3ccccn3)CC2)NC(=O)N(CC2COc3ccccc3O2)C1=O (stereo not drawn) | . | . | -4% | 3%
CCOC(=O)c1sc(NCc2ccco2)c(-c2nc3ccccc3s2)c1N | 11µM* | ? | . | -14%
COC1=C(C)C(O)=C(C(=O)/C=C/c2ccccc2)C(=O)C1(C)C | -19% | -4% | 11µM* | ?
Cc1cnc(SCc2ccccn2)nc1C1CCCN(C(=O)c2cc3ccccc3oc2=O)C1 (stereo not drawn) | . | . | -10% | -13%
Cc1nn2c(NCc3ccccn3)c3c(nc2c1-c1ccccc1)CCC3 | 0% | -16% | 10µM* | ?
Cc1cc(NCc2ccccn2)n2nc(C)c(-c3ccccc3)c2n1 | 61% | -1% | 5.6µM* | ?
CN(C)c1nc2c(N)ncnc2n1C1OC(CO)C(O)C1O (stereo not drawn) | . | . | -15% | -9%
Cc1nnc(NC(=O)CCCCCN2C(=O)C3C4C=CC(C4)C3C2=O)s1 (stereo not drawn) | 6.3µM* | ? | i | -14%
COc1cccc(-c2ccnc(-n3ncc(C(=O)N(C)CCc4ccccn4)c3C)n2)c1 | . | . | -12% | -9%
COc1ccc2c(c1)-c1nc(-n3ncc(C(=O)NC(C)(C)CO)c3C3CC3)ncc1CC2 | . | . | -18% | -1%
Cc1cc(C(=O)Cn2ncc(Cl)c(Cl)c2=O)c(C)n1CC(F)(F)F | -50% | -5% | ? | 14µM*
O=C(Cn1cc2c(n1)CCCCC2)N1CCc2ccccc2C1 | 0.56µM* | ? | -12% | -15%
Cc1nnc(Sc2cc(NCCCO)c([N+](=O)[O-])c3nonc23)s1 | 28µM* | ? | i | 1%
CCOc1cc(C2C(C#N)=C(N)Oc3c2c(=O)oc2ccccc32)ccc1OC(=O)c1cccs1 (stereo not drawn) | 16µM* | ? | -2% | -7%
CC(C)c1nnc(NC(=O)CCCCCN2C(=O)C3C4C=CC(C4)C3C2=O)s1 (stereo not drawn) | 16% | ? | 6% | -2%
c1ccc(COc2ncnc3c2ncn3CCCN2CCN(Cc3cccc4ccccc34)CC2)cc1 | . | . | 10µM* | 11µM*
Nc1ncnc2c1nc(Cl)n2[C@@H]1O[C@H](CO)[C@@H](O)[C@@H]1O | . | . | ? | 13µM*
O=C(Cn1nc(Cc2cccnc2)c2ccccc2c1=O)Nc1ccc2c(c1)OCO2 | 10µM* | 4% | i | -5%
COc1ccc(/C=N/NC(=O)CCOc2ccccc2C)cc1OC | -1% | -15% | -17% | -10%
Cc1cc(C(=O)NCc2nnc3n2CCN(Cc2ccc4c(c2)Cc2ccccc2-4)CC3)c(C)o1 | . | . | -10% | -6%
CC1(C)S[C@@H]2[C@H](NC(=O)COc3ccccc3)C(=O)N2[C@@H]1C(=O)OCc1cccc2cccnc12 | . | . | 0% | -15%
C#CC(C)(CC)NC(=O)Cn1nnc(-c2ccc(OCc3ccccc3F)cc2)n1 (stereo not drawn) | . | 3% | ? | 11µM*
O=C(c1ccc2c(c1)OCO2)N(Cc1cc2cc3c(cc2nc1N1CCOCC1)CCC3)CC1CCCO1 (stereo not drawn) | . | . | -10% | -7%
SMILES | AmpC no deterg | AmpC inh detg | VACV mCherry inh | Vaccinia Venus
COc1cccc(/C=C/c2nc3ccccc3nc2/C=C/c2cccc(OC)c2OC)c1OC | . | . | -14% | -6%
C[C@]12CC[C@H]3C(CCC4(O)CC(O)CC[C@]34C=O)C1=CC[C@H]2c1ccc(=O)oc1 (stereo partly drawn) | -12% | -2% | . | .
CCN(c1ccccc1)S(=O)(=O)c1cc(NC(=O)COC(=O)C2CC2)ccc1Cl | -35% | 1% | -1% | -4%
CN(C)CCCN1C(=O)CSC1c1ccccc1 (stereo not drawn) | 1µM* | ? | -11% | -13%
COc1cc(-c2c(OC)cccc2OC)cc2c1OCCN(C(=O)CCC(=O)c1ccc(F)cc1)C2 | . | . | -2% | 17%
Cc1c2oc3c(C)ccc(C(=O)NC4C(=O)NC(C(C)C)C(=O)N5CCCC5C(=O)N(C)CC(=O)N(C)C(C(C)C)C(=O)OC4C)c3nc-2c(C(=O)NC2C(=O)NC(C(C)C)C(=O)N3CCCC3C(=O)N(C)CC(=O)N(C)C(C(C)C)C(=O)OC2C)c(N)c1=O (stereo not drawn) | . | . | -14%[13.8 µM] | -15%[13.8 µM]
CCN(c1ccccc1)S(=O)(=O)c1cc(NC(=O)Nc2ccccc2C#N)ccc1Cl | 8.9µM* | ? | ? | -29%
Cc1ccc(C)c(C(=O)Cn2ncc(Cl)c(Cl)c2=O)c1 | -38% | -9% | -21% | ?
COc1ccc(C2=NN(C(=O)CSc3ncccn3)C(c3ccc(OC)cc3)C2)cc1 (stereo not drawn) | 72% | -2% | -3% | -21%
O=S(=O)(c1ccc(NC(=S)NN=Cc2ccccc2O)cc1)N1CCCCC1 | . | . | 13µM* | ?
N#CC1=C(N)Oc2c(c(=O)oc3ccccc23)C1c1cccnc1 (stereo not drawn) | -15% | -17% | -14% | -11%
COc1cc(=O)n2c(c1C(=O)N(C)Cc1nccs1)CCN(Cc1cc(C)cc(C)c1)CC2 | . | . | -19% | -8%
COc1cc(NS(=O)(=O)c2ccc(NC(=S)NC(=O)CC(C)C)cc2)nc(OC)n1 | -39% | ? | 11µM* | ?
COc1ccc(CNc2nc(N)nc3nc[nH]c23)cc1 | . | . | -12% | -17%
O=S(=O)(c1ccc(NC(=S)N/N=C/c2ccc(O)c(O)c2)cc1)N1CCOCC1 | 16µM* | -4% | -14% | -18%
COc1cccc(OC)c1CN1CCC2(CCC(CNC(=O)c3ccn(C)n3)O2)CC1 (stereo not drawn) | . | . | i | -13%
COc1ccc(C2=NN(C(=O)CSc3cn(C)c4ccccc34)C(c3ccc(OC)cc3)C2)cc1 (stereo not drawn) | 1.6µM* | ? | ? | -7%
CN(Cc1c(C(=O)N/N=C/c2ccccc2)nnn1-c1nonc1N)c1ccccc1 | -43% | -14% | . | .
O=CN1CCCN(C(=O)c2cc(NC(=O)c3ccccc3)cc3ncn(C4CCCC4)c23)CC1 | . | . | -11% | -3%
COc1cc(=O)n2c(c1C(=O)NC(C)c1ccco1)CCN(C(=O)c1ccc3c(c1)OCCO3)CC2 (stereo not drawn) | . | . | -8% | -6%
Cc1cnc(C)c(-c2cc(F)cc3c2OC(CNC(=O)Cc2c(C)noc2C)C3)n1 (stereo not drawn) | . | . | i | -14%
COc1cc(NS(=O)(=O)c2ccc(NC(=S)NC(=O)C3CCCC3)cc2)nc(OC)n1 | 16µM* | -1% | . | .
COc1cc(/C=N/NC(=O)CCOc2ccccc2C)cc(Br)c1O | 22µM* | 1% | -15% | -13%

Assay outcomes (PubChem BioAssay)
